Source: PubChem BioAssay (NCI)
This is part of a sample that, as a whole, favours compounds with a hit. Of some 83,000 tested, about 20% had one in any assay.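 Cells were grown in 96-well plates and exposed to the test compound at a single concentration for 48 hours; results are reported as percent growth, with values below 10 considered active.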 Unmarked numbers belong to inactive results. The source made the active and inactive calls.

What was measured:
Assay in all cases: NCI-60 one-dose screen, 48 h (100 = growth as untreated, 0 = no growth, -100 = all killed)
Settings in all cases: 10 µM unless noted
[1] = system: HCT-15 colon
[2] = system: HT29 colon
[3] = system: SNB-75 CNS
[4] = system: SNB-19 CNS
[5] = system: U251 CNS
[6] = system: PC-3 prostate
[7] = system: SK-MEL-5 melanoma
[8] = system: UACC-62 melanoma
[9] = system: LOX IMVI melanoma
[10] = system: SK-MEL-28 melanoma

Compound	growth [1]	growth [2]	growth [3]	growth [4]	growth [5]	growth [6]	growth [7]	growth [8]	growth [9]	growth [10]
CCc1c(C(=O)Nc2ccc3ccccc3c2)[nH]c(C)c1C(C)=O	79.1%	93.7%	84.4%	110%	98.3%	74%	77.4%	87.2%	96.3%	97.8%
Cc1cc2c(C(C)C)c(O)c(O)c(C=NCCCCC(=O)O)c2c(O)c1-c1c(C)cc2c(C(C)C)c(O)c(O)c(C=NCCCCC(=O)O)c2c1O	34.7%	46.6%	62.1%	30.9%	24%	29.2%	49.4%	59.2%	43.4%	64.2%
C#CCN1C(=O)/C(=c2\sc3n(c2=O)C2C(NN=3)N(CC)C(=O)N2CC)c2ccccc21 (stereo not given)	16%	7.7% (active)	-25.2% (active)	28%	11.2%	22.7%	12.4%	25.2%	27.1%	43.4%
COc1ccc(NC(=O)CSc2nc3ccccc3c(=O)n2Cc2cc(OC)c(OC)c(OC)c2)cc1	89.5%	110%	66.3%	95.8%	97.7%	85.1%	87.5%	74.2%	94.5%	94%
COc1c(NC[C@H]2OC(O)[C@H](O)[C@@H](O)[C@@H]2O)c(=O)c1=O (stereo not given in full)	107%	118%	70.9%	109%	95.4%	92.7%	100%	96.6%	95.5%	107%
Cc1ccc2c(c1)C(C)Cc1c(ncnc1-n1cnc3ccccc31)N2C (stereo not given)	12.3%	4.56% (active)	-10.3% (active)	34%	18.4%	21.9%	12.2%	26%	34%	61.8%
COc1cccc(-c2nc3sccn3c2-c2ccnc(NCCCNS(=O)(=O)c3ccccc3)n2)c1	29.7%	29.4%	92.6%	95.5%	71%	61.6%	9.71% (active)	14.2%	28.9%	43.4%
COC1=CC(c2ccc[nH]2)=N/C1=C\c1[nH]c(C)c(C(=O)CCC(=O)Oc2ccc3c(c2)CCC2C3CC[C@]3(C)[C@@H](O)CC[C@@H]23)c1C (stereo not given in full)	-48% (active)	6.68% (active)	12.1%	37.2%	-48.4% (active)	17.8%	-84.2% (active)	-41.8% (active)	-81.7% (active)	41.2%
C=C1C(=O)O[C@H]2[C@H](O)[C@@H](C)CCC/C(C)=C/CC[C@@]3(C)O[C@@H]3C[C@@H]12	96.3%	99.6%	75.7%	88%	97.3%	46.5%	91.5%	89%	92%	95.1%
COc1ccccc1OCC(=O)Nc1sc2c(c1C(N)=O)CCC2	83.1%	74.1%	86.8%	70.4%	60.9%	88.1%	70%	49.7%	50.5%	101%
CCN(CC)S(=O)(=O)c1ccc2[nH]c(=O)cc(C(=O)Nc3ccc(OC)cc3OC)c2c1	106%	126%	110%	104%	108%	105%	111%	103%	106%	123%
CCN(Cc1ccccc1)c1ccc(SC#N)cc1	64.8%	70.5%	83.1%	90.7%	81.5%	30.5%	93.8%	90.4%	49.2%	86.7%
